# According to PubChem BioAssay (NCATS):
# Values joined by “and” are separate entries in the source; they are usually repeats but may differ in a detail not shown here. Identical values can stand only once. Results filed as inconclusive are left out. Unmarked numbers belong to inactive results. Active and inactive are the calls of the source. Calls follow the shape of the dose curve; as a rule, active = well fitted curve in the direction sought with a large enough effect; inconclusive = small, poorly fitted or top-dose-only effect, or another doubt; inactive = no such curve, though single readings can be large; an effect the other way counts as inactive or inconclusive.
# Columns and labels:
# [1] = target: Cellular tumor antigen p53 (Homo sapiens) (UniProt P04637); test: Primary qHTS for small molecule compounds that upregulate eGFP-tagged delta133p53alpha (in N-terminal) cells. (AID 2060322); details: NCI-H358 eGFP-delta133p53alpha fluorescence, 24 h; activation: active compounds read high;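 also: cells pre-induced with doxycycline then dosed without doxycycline; series mostly up to about 56 µM; 0% = DMSO vehicle and 100% = reference activator; nearly all actives have a fitted effect of over 75% in size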
# Method in brief: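 NCI-H358 cells pre-induced 24 h with 10 ng/ml doxycycline for eGFP-delta133p53alpha, plated dox-free and exposed 24 h at 37C to titrated compounds. Fixed, Hoechst-stained; gated GFP peak intensity by laser scanning cytometry, normalized to DMSO (0%) and 57.5 uM 5-azacytidine (100%).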
# [2] = BET inhibitor-based combinations targeting novel dependencies in MECOM-rearranged (r) AML: UCSD-AML1 cell line (AID 2202235); also: nearly all actives have a fitted effect of over 40% in size; also: potency is read from the fitted curve at half-maximal effect
# Method in brief: (§1)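 Cells were plated at 500 per well and exposed to each drug across an 11-point dose range for 48 hr at standard incubator conditions. Viability was read by CellTiter-Glo luminescence, and activity was expressed as AUC and per-cell-line Z-transformed AUC.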
# [3] = target: Cellular tumor antigen p53 (Homo sapiens) (UniProt P04637); test: Primary qHTS for small molecule compounds that upregulate eGFP-tagged delta133p53alpha (in C-terminal) cells. (AID 2060324); also: potency is read from the fitted curve at half-maximal effect
# Method in brief: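 Doxycycline (100 ng/ml, 24 h) first induced the eGFP fusion in NCI-H358 C-terminal-tag cells. Washed-out cells then received titrated compounds for 24 h at 37 °C before paraformaldehyde fixation, Hoechst staining and cytometric GFP quantification.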
# [4] = BET inhibitor-based combinations targeting novel dependencies in MECOM-rearranged (r) AML: MV-4-11 cell line (AID 2202233); also: nearly all actives have a fitted effect of over 45% in size; also: potency is read from the fitted curve at half-maximal effect
# Method in brief: as §1
# [5] = BET inhibitor-based combinations targeting novel dependencies in MECOM-rearranged (r) AML: AML-191 cell line (AID 2202236; also: nearly all actives have a fitted effect of over 35% in size; also: potency is read from the fitted curve at half-maximal effect)
# Method in brief: (§2)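 500 cells/well; 11-pt dose curve; 48 h, standard incubator; CellTiter-Glo luminescence after 15 min RT; DMSO/empty-well normalization; AUC plus Z-AUC (mean-centered within each line).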
# [6] = BET inhibitor-based combinations targeting novel dependencies in MECOM-rearranged (r) AML: AML-194 cell line (AID 2202237; also: nearly all actives have a fitted effect of over 40% in size; also: potency is read from the fitted curve at half-maximal effect)
# Method in brief: as §2
# [7] = BET inhibitor-based combinations targeting novel dependencies in MECOM-rearranged (r) AML: HNT-34 cell line (AID 2202234); also: potency is read from the fitted curve at half-maximal effect; nearly all actives have a fitted effect of over 35% in size
# Method in brief: as §1
# Chain of Cellular tumor antigen p53 (Homo sapiens) (P04637 whole entry, looked up, the tested form may be a part): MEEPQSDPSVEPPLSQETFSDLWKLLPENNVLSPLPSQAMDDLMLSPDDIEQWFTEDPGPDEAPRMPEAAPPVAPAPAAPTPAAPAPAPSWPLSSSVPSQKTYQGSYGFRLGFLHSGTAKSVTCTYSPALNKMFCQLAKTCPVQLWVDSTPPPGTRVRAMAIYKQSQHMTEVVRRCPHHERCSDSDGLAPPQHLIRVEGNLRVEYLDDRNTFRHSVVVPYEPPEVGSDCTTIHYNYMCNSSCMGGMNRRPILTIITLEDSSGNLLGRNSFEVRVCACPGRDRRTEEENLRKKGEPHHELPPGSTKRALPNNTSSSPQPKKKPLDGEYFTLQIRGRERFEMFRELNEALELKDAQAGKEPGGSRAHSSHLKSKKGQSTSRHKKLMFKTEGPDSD
structure (smiles),measurement,setting,value
Cc1cc2c(F)c(Oc3ncnn4cc(OC[C@@H](C)O)c(C)c34)ccc2[nH]1,activation,[1],-34.1%
same,Potency,[2],inactive
O=[N+]([O-])c1ccc2c(c1)S(=O)(=O)C=C2,Potency,[3],30.1 µM (active)
O=c1ncn2nc(Sc3ccc(F)cc3F)ccc2c1-c1c(Cl)cccc1Cl,activation,[1],2.34%
same,Potency,[4],20.9 µM (active)
same,Potency,[5],29.5 µM (active)
Cc1cccc(CN2CCN(C(c3ccccc3)c3ccc(Cl)cc3)CC2)c1 (stereo not given),activation,[1],5.02% and 0.39%
same,Potency,[4],20.9 µM (active)
same,Potency,[5],inactive
CC[C@H](C)n1cc(C)c2c(C(=O)NCc3c(C)cc(C)[nH]c3=O)cc(-c3ccc(N4CCNCC4)nc3)cc21,activation,[1],-13%
same,Potency,[4],18.6 µM (active)
same,Potency,[6],inactive
Clc1ccc(COC(Cn2ccnc2)c2ccc(Cl)cc2Cl)c(Cl)c1 (stereo not given),activation,[1],-18.8%
same,Potency,[7],16.6 µM (active)
same,Potency,[2],inactive
same,Potency,[6],26.3 µM (active)
Cc1ccc(NC(=O)c2ccc(CN3CCN(C)CC3)cc2)cc1Nc1nccc(-c2cccnc2)n1,activation,[1],-19.4% and -18.4% and -2.86%
same,Potency,[2],inactive
COC(=O)C1C2CC3c4[nH]c5cc(OC)ccc5c4CCN3CC2CC(OC(=O)c2cc(OC)c(OC)c(OC)c2)C1OC (stereo not given),activation,[1],4.12%
same,Potency,[4],20.9 µM (active)
same,Potency,[2],inactive
O=C(O)c1c(Cl)c(Cl)c(Cl)c(Cl)c1-c1c2cc(I)c(=O)c(I)c-2oc2c(I)c(O)c(I)cc12,activation,[1],-18.2%
same,Potency,[4],inactive
same,Potency,[2],5.9 µM (active)
CN=c1nc(-c2ccccc2)n(-c2ccccc2)s1,Potency,[3],inactive
